The values below come from PubChem BioAssay (EPA / NIEHS).

Results filed as inconclusive are left out. Active and inactive are the calls of the source. The calls were made as follows, unless noted: active = hit-call score of the fitted dose curve at least 0.9, where 1 is the maximum; inconclusive = response in the unintended direction; inactive = score below 0.9.

The target in assay [1] is Thyroid hormone receptor alpha (Rattus norvegicus) + Thyroid hormone receptor beta (Rattus norvegicus) (UniProt P18113+P63059). In words: TOX21_TR_LUC_GH3_Agonist_Followup: Tox21 GH3 Thyroid Hormone Receptor Agonism Luciferase Follow-Up Assay (AID 2283939). The method in brief:
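Rat GH3 cells (1,500/well) in serum-free assay medium, treated with 15-point series, 92 uM to 5 nM final, for 24 h at 37C. Luciferase via ONE-Glo luminescence; gain of signal fitted against DMSO, T3 positive control.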

Assay [2] deals with THRA (gene 7067) (UniProt P10827). In words: TOX21_TRA_COA_Agonist_Followup_ratio: Tox21 Thyroid Hormone Receptor alpha Agonism through Coactivator Recruitment Follow-Up Assay, Ratio (AID 2283948; active = hit-call score of the fitted dose curve at least 0.9, where 1 is the maximum; inactive = score below 0.9). The method in brief:
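GST-TRa LBD 2.5 nM + 0.10% BSA + cpd; add fluorescein-SRC-2 200 nM, Tb-anti-GST 2 nM. TR-FRET ex 340, em 520/495 ratio. Norm: DMSO 0%, T3 100%; gain-of-signal fit.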

In assay [3] the target is THRB (gene 7068) (UniProt P10828). The experiment in a line: TOX21_TRB_BLA_Agonist_Followup_ratio: Tox21 Thyroid Hormone Receptor beta Agonism Beta-lactamase (BLA) Follow-Up Assay, Ratio (AID 2283954). The method in brief: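 Human TRβ LBD–GAL4 DBD fusion in GeneBLAzer UAS-bla HEK293T cells; 11 concentrations in triplicate, 18 h at 37°C/5% CO2, T3 as agonist control. CCF4-AM substrate 2 h at room temperature; 460:530 nm ratio fitted for gain of signal versus DMSO.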

Assay [4] has the same target. In words: TOX21_TRB_COA_Agonist_Followup_ratio: Tox21 Thyroid Hormone Receptor beta Agonism through Coactivator Recruitment Follow-Up Assay, Ratio (AID 2283963; active = hit-call score of the fitted dose curve at least 0.9, where 1 is the maximum; inactive = score below 0.9). An outline of the steps: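 GST-TRb LBD 5.0 nM + 0.10% BSA + cpd; add fluorescein-SRC-2 200 nM / Tb anti-GST Ab 2 nM; TR-FRET ex 340, em 520:495; norm DMSO 0%, T3 100%.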
For assay [5], the target named is Retinoic acid receptor RXR-alpha (Homo sapiens) (UniProt P19793). The experiment in a line: TOX21_TR_RXR_BLA_Agonist_Followup_ratio: Tox21 Thyroid Hormone Receptor beta Retinoid X Receptor alpha (RXRa) Agonism Beta-lactamase (BLA) Follow-Up Assay, Ratio (AID 2283968). An outline of the steps:
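HEK293T RXRa-bla, qHTS; cpd 11-pt conc. in triplicate, 16 h 37C/5% CO2; CCF4-AM 2 h RT; ratio 460:530 nm; agonist direction vs DMSO; 9-cis retinoic acid as positive control.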

Assay [6] in a line: TOX21_TR_RXR_BLA_Agonist_Followup_viability: Viability Assessment in the Tox21 Thyroid Hormone Receptor beta Retinoid X Receptor alpha (RXRa) Agonism Beta-lactamase (BLA) Follow-Up Assay (AID 2283970). The method in brief: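 Cells: HEK293T RXRa-UAS-bla, 2,500/well; medium phenol red-free DMEM + 2% charcoal-stripped FBS; 16h, 37C/5% CO2; qHTS concentration series. Read: CellTiter-Glo luminescence (ATP); bidirectional fit, DMSO = baseline.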

Assay [7] has as its target THRB (gene 7068) (UniProt P10828). The experiment in a line: TOX21_TRB_BLA_Antagonist_Followup_ratio: Tox21 Thyroid Hormone Receptor beta Antagonism Beta-lactamase (BLA) Follow-Up Assay, Ratio (AID 2283958). The method in brief:
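HEK293T TRb-bla (GAL4 DBD + hTRβ LBD), 2% cs-FBS phenol red-free DMEM, 5 h attach; cpds 11-pt triplicate, 18 h 37C; CCF4-AM 2 h RT; 460/530 ratio vs DMSO; CellTiter-Glo viability same wells.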

A short description of assay [8]: TOX21_TRB_BLA_Antagonist_Followup_viability: Viability Assessment in the Tox21 Thyroid Hormone Receptor beta Antagonism Beta-lactamase (BLA) Follow-Up Assay (AID 2283961). The method in brief: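 Viability read as CellTiter-Glo ATP luminescence (loss of signal = cytotoxicity) in the same plates as the TRβ-bla readout. TRβ-LBD/GAL4 UAS-bla HEK293T cells were exposed to compounds, 11 concentrations in triplicate, for 18 h at 37C/5% CO2.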

Assay [9] has as its target THRB (gene 7068) (UniProt P10828). The experiment in a line: TOX21_TRB_COA_Antagonist_Followup_ratio: Tox21 Thyroid Hormone Receptor beta Antagonism through Coactivator Recruitment Follow-Up Assay, Ratio (AID 2283967). An outline of the steps: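 Test compound was incubated with 5.0 nM GST-TRβ LBD in 0.10% BSA. Then 200 nM fluorescein-SRC-2 peptide and 2 nM terbium anti-GST antibody were added. TR-FRET (520:495 nm) was measured and normalized to DMSO and T3 controls.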

Assay [10] deals with Retinoic acid receptor RXR-alpha (Homo sapiens) (UniProt P19793). The experiment in a line: TOX21_TR_RXR_BLA_Antagonist_Followup_ratio: Tox21 Thyroid Hormone Receptor beta Retinoid X Receptor alpha (RXRa) Antagonism Beta-lactamase (BLA) Follow-Up Assay, Ratio (AID 2283972). The method in brief:
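Beta-lactamase reporter readout as cleaved/uncleaved substrate ratio (460:530 nm) after 2 h substrate loading at room temperature. GAL4-RXRa bla HEK293T cells were exposed 16 h at 37C to 11-point compound series; loss of signal scored against DMSO baseline.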

The nature of assay [11]: TOX21_TR_RXR_BLA_Antagonist_Followup_viability: Viability Assessment in the Tox21 Thyroid Hormone Receptor beta Retinoid X Receptor alpha (RXRa) Antagonism Beta-lactamase (BLA) Follow-Up Assay (AID 2283979). An outline of the steps:
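Follow-up compounds (11 concentrations, triplicate) were incubated 16 h at 37C/5% CO2 with HEK293T RXRa-bla cells seeded at 2,500/well in charcoal-stripped-serum medium. ATP content by CellTiter-Glo luminescence gave viability; curves fitted in both directions against DMSO.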

Sequence of THRB (gene 7068) (P10828 whole entry, looked up, the tested form may be a part): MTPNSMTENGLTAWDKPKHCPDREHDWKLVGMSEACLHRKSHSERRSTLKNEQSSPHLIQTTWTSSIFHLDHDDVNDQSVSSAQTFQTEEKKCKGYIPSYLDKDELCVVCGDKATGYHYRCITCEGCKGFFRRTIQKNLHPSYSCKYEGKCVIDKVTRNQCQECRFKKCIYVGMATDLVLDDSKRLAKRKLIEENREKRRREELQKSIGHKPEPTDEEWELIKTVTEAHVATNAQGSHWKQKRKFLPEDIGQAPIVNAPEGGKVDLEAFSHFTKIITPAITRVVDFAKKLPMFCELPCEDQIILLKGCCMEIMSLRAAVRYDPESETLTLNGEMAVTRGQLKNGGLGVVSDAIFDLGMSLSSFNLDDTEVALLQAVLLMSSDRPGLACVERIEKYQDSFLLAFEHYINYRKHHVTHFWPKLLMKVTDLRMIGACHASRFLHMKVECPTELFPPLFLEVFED
Sequence of Retinoic acid receptor RXR-alpha (Homo sapiens) (P19793 whole entry, looked up, the tested form may be a part): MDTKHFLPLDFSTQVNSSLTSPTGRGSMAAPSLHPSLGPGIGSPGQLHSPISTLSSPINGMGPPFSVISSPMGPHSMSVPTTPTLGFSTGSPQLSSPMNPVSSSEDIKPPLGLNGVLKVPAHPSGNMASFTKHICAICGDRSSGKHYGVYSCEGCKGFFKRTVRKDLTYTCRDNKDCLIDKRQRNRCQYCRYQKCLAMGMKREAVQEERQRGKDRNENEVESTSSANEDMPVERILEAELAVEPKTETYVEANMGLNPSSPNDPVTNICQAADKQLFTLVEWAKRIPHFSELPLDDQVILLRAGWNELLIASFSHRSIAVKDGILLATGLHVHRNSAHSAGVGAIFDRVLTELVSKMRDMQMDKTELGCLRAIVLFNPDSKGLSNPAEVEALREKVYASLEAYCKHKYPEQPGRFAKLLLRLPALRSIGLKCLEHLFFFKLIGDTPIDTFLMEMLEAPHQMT
Sequence of THRA (gene 7067) (P10827 whole entry, looked up, the tested form may be a part): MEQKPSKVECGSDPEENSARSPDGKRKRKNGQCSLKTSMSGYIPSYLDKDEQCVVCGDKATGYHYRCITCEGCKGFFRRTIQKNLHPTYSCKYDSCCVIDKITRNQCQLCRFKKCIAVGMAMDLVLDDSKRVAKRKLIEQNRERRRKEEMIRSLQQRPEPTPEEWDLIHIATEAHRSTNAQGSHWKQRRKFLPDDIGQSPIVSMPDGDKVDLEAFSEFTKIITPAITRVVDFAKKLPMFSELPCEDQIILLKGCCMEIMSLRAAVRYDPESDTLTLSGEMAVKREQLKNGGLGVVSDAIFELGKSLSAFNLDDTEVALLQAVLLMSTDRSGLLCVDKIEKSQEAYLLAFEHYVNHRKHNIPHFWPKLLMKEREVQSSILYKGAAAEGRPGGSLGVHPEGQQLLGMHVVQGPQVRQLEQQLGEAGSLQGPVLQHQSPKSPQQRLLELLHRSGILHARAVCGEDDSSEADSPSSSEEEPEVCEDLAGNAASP
Sequence of Thyroid hormone receptor alpha (Rattus norvegicus) + Thyroid hormone receptor beta (Rattus norvegicus) (P63059 whole entry, looked up): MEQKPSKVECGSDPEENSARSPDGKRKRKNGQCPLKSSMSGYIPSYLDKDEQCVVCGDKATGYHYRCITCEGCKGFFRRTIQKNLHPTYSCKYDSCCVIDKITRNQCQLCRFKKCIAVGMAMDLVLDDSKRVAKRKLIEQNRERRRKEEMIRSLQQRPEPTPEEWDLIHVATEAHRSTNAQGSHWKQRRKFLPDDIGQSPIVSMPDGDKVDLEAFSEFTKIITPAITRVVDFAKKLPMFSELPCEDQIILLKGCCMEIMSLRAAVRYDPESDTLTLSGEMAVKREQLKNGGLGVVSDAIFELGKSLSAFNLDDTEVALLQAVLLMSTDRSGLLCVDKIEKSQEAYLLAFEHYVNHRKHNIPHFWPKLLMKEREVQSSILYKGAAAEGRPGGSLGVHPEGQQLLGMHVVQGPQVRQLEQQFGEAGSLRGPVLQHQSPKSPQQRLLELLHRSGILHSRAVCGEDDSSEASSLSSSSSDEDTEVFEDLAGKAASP
Sequence of Thyroid hormone receptor alpha (Rattus norvegicus) + Thyroid hormone receptor beta (Rattus norvegicus) (P18113 whole entry, looked up): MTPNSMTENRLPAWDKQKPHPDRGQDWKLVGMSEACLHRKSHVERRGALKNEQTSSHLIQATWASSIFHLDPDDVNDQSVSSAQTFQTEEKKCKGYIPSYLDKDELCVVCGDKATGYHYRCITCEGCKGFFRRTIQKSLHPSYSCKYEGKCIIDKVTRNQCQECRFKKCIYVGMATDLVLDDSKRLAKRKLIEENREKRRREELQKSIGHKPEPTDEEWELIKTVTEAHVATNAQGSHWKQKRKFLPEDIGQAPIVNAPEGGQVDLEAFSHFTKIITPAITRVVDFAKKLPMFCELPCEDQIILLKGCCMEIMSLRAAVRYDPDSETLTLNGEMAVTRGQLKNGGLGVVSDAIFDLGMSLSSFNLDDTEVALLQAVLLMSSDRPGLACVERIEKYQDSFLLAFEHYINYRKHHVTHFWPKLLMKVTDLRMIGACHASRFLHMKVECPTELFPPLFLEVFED

Regarding `CCCCCCC(C)O` (stereo unspecified), the outcome in assay [1], in [2], in [3], in [4], in assay [5] and in [6] was inactive.
A word on the AC50: it is the concentration giving half of the maximal activity seen. `C#C[C@]1(O)CC[C@H]2[C@@H]3CCc4cc(O)ccc4[C@H]3CC[C@@]21C`: the AC50 in assay [7] and in assay [10] was 38.3 µM (active) each time. Also, the molecule was classed as inactive in assay [8], in assay [9] and in assay [11].
